In PubChem BioAssay one finds growth inhibition, inhibition and outcome data, which are given here for 20 compounds.

A short description of assay [1]: antimalarial activity against Dd2 strain (AID 2302;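 active = growth inhibition above 50% at the single 2 µM test dose, taken to imply half-maximal potency below 2 µM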;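 note: 0% = DMSO untreated growth and 100% = chloroquine plus artemisinin killed control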). The settings on record: P. falciparum Dd2 in RBCs, LDH growth readout, 72 h; at 2 µM; stronger effect = higher value.
Assay [2] can be described thus: human hepatoma cell viability loss – ATP luminescence, cytotoxicity control for P. falciparum antimalarial project, primary screen (AID 2303;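 active = inhibition above 50%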;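 note: 0% = DMSO wells and 100% = digitonin-killed cells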). As to conditions: HepG2 viability, 24-48 h, at 10 µM, stronger effect = higher value.
In assay [3] the target is L-lactate dehydrogenase (Plasmodium falciparum (isolate CDC / Honduras)) (UniProt Q27743). Kind of assay: PfLDH activity inhibition – cell lysate, 3D7 strain, counter-screen for P. falciparum growth inhibition project (AID 2304).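 Note: 0% = vehicle and 100% = reference inhibitor.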 As to conditions: P. falciparum 3D7 crude extract, LDH APAD/NBT absorbance; at 2 µM; stronger effect = higher value. For orientation: A counterscreen serves to expose hits that act by an unwanted route or on another target.
L-lactate dehydrogenase (Plasmodium falciparum (isolate CDC / Honduras)), sequence (Q27743 whole entry, looked up): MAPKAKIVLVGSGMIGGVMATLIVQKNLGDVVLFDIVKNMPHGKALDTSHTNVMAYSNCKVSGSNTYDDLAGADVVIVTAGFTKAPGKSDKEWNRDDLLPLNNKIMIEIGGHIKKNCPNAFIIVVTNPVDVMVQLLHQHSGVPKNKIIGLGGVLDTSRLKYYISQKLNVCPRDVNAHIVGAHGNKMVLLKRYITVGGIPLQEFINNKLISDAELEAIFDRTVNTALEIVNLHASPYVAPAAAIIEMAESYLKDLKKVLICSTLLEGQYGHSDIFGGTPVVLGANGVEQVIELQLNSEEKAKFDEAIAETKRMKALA

A short description of assay [4]: inhibition of 3D7 malaria parasite growth – strain 3D7 (AID 2306).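 Note: 0% = DMSO wells and 100% = chloroquine plus artemisinin control wells.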 The settings on record: P. falciparum 3D7 erythrocytic growth, LDH absorbance, 72 h; at 2 µM; stronger effect = higher value.
Assay [5] addresses Calcium-dependent protein kinase 1 (Plasmodium falciparum (isolate 3D7)) (UniProt P62344). Briefly: PfCDPK1 kinase inhibitors, biochemical, TCAMS library (AID 1159585; cut-off not given, nearly all actives have IC50 up to about 0.98 µM;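 note: inhibitors leave more ATP so luminescence rises with inhibition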). The settings on record: recombinant PfCDPK1, Kinase-Glo ATP depletion luminescence.
In assay [6] the target is Plasmodium falciparum protein kinase 6 (PK6, PF3D7_1337100) (UniProt Q8IDW1). Kind of assay: PfPK6 kinase inhibitors, biochemical, TCAMS library (AID 1159586). As to conditions: recombinant PfPK6, Kinase-Glo ATP depletion luminescence. On the technique in general: Kinase-Glo reads ATP consumption through a luciferase reaction.
Plasmodium falciparum protein kinase 6 (PK6, PF3D7_1337100), sequence (Q8IDW1 1-305): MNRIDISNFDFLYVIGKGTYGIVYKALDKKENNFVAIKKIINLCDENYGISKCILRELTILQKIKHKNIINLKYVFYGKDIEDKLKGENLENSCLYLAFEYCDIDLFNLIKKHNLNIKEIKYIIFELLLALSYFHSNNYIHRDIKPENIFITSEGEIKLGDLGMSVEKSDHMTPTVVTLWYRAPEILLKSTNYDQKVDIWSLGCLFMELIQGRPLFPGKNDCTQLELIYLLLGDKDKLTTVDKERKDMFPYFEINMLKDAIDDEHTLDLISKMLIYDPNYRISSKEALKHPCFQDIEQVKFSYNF
The target of assay [7] is Protein kinase 7 (PK7), Plasmodium falciparum 3D7 (PF3D7_0213400) (UniProt Q7YTF7). Kind of assay: inhibition of Plasmodium PK7 catalytic activity – biochemical, TCAMS antimalarial set, Kinase-Glo luminescence (AID 1159587). As to conditions: recombinant PfPK7, Kinase-Glo ATP depletion luminescence.
Protein kinase 7 (PK7), Plasmodium falciparum 3D7 (PF3D7_0213400), sequence (Q7YTF7 1-343): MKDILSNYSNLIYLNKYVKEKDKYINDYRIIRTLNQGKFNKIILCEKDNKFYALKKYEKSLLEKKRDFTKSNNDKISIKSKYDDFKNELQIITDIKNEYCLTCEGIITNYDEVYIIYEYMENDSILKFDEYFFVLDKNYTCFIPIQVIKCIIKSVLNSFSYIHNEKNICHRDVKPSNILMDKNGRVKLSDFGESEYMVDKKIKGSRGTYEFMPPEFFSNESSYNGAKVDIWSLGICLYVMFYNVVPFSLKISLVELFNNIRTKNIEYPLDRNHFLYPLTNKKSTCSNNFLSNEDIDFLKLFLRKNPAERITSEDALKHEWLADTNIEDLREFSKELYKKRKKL
In assay [8] the target is Calcium-dependent protein kinase 4 (Plasmodium falciparum (isolate 3D7)) (UniProt Q8IBS5). Briefly: PfCDPK4 kinase inhibitors, biochemical, TCAMS library (AID 1159588; cut-off not given, nearly all actives have IC50 up to about 0.91 µM). The settings on record: recombinant PfCDPK4, Kinase-Glo ATP depletion luminescence.
Calcium-dependent protein kinase 4 (Plasmodium falciparum (isolate 3D7)), sequence (Q8IBS5 whole entry, looked up): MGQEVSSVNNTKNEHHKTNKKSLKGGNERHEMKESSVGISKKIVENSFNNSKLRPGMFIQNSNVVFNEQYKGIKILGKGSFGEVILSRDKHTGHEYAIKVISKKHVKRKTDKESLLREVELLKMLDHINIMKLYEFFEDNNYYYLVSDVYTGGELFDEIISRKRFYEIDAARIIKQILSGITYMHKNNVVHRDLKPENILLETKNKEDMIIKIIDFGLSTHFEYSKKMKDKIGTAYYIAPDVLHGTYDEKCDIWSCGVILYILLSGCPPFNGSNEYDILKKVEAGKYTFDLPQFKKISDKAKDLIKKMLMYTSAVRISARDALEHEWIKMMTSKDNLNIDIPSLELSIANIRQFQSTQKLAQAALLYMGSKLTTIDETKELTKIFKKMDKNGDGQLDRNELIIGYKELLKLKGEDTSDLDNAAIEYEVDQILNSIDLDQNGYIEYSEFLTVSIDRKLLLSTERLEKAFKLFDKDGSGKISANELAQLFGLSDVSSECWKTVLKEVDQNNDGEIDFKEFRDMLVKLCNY

What is called inhibition is the drop in the measured response relative to a control, in per cent.

Structures are written as SMILES. Values without a mark were called inactive. For some of these results: Entries with a potency or affinity are not part of this list. Calls of active or inactive are those of the source. Unless noted, the rule behind the calls is not given here.

Calcium-dependent protein kinase 1 (Plasmodium falciparum (isolate 3D7)), sequence (P62344 whole entry, looked up): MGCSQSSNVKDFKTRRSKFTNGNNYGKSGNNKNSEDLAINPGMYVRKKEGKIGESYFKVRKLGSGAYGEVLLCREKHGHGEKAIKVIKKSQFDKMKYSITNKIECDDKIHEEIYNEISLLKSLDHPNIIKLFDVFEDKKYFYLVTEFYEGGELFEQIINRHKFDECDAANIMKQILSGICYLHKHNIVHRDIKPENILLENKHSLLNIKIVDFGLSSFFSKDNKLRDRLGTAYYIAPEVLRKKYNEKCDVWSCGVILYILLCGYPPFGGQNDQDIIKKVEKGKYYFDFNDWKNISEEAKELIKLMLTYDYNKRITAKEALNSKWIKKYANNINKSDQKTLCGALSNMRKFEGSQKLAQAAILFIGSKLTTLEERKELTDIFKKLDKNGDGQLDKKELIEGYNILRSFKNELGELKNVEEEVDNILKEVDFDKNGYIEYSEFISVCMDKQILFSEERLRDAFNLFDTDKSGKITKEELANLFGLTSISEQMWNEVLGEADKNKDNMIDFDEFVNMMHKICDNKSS

As to `CCCC(C)Nc1nc(C)cc(N[C@@H](Cc2ccccc2)C(=O)Nc2ccccc2)n1` (stereo not given in full), the growth inhibition in assay [1] was 67% (active); in assay [4], 100% (active). Besides, the results for the inhibition in assay [2] and in assay [3] were 50% (active) and -2%, respectively. For the same compound, the result in assay [5], in assay [6], in assay [7] and in assay [8] was inactive.

`Cc1cccc2[nH]c(-c3cccc(-c4cccc(NC(=O)CCc5cnc[nH]5)c4)c3)nc12`: the growth inhibition is 86% (active) in assay [1] and 102% (active) in assay [4]. For the same compound, the inhibition was 16% in assay [2] and 0% in assay [3]. The result in assay [5], in assay [6], in assay [7] and in assay [8] was inactive.

For `CN1CCc2cc(NS(=O)(=O)c3ccc(-c4ccc(Cl)cc4)cc3)c(OCCCN3CCCCC3)cc2CC1`, the growth inhibition in assay [1] was 100% (active); in assay [4] it was 101% (active). Moreover, the inhibition in assay [2] was 91% (active); in assay [3], 0%. Besides, the result in assay [5], in assay [6], in assay [7] and in assay [8] was inactive.

Consider `COc1cc(/C=C/C(=O)NCC(CCNc2cc(=O)c3ccccc3[nH]2)NCc2cc(Br)cc(Br)c2)cc(OC)c1` (stereo not given), for which the growth inhibition in assay [1] was 28%; in assay [4], 90% (active). The inhibition in assay [2] was -11%; in assay [3] it was -4%. For the same compound, the result in assay [5], in assay [6], in assay [7] and in assay [8] was inactive.

In the case of `O=C(NCCCNc1ccnc2cc(Cl)ccc12)c1ccccc1F`, the growth inhibition in assay [1] was 97% (active); in assay [4], 100% (active). The figures for the inhibition in assay [2] and in assay [3] were 18% and 3%, respectively. The outcome in assay [5], in assay [6], in assay [7] and in assay [8] was inactive.

Consider `CCc1sc(N2CCN(C)CC2)nc1C(=O)NCCc1ccc(Cl)c(Cl)c1`, for which the growth inhibition was 49% in assay [1] and 92% (active) in assay [4]. Moreover, the inhibition in assay [2] and in assay [3] was 5% each time. The result in assay [5], in assay [6], in assay [7] and in assay [8] was inactive.

With `CCCCCC(C)NC[C@@H](O)[C@H](Cc1ccccc1)NC(=O)c1cc(NCC)cc(N2CCCCS2(=O)=O)c1` (stereo not given in full), the figures for the growth inhibition in assay [1] and in assay [4] were 79% (active) and 98% (active), respectively. In addition, the inhibition in assay [2] was 3%; in assay [3], 0%. Also, the result in assay [5], in assay [6], in assay [7] and in assay [8] was inactive.

For `CN(C)Cc1ccc(-c2ccc3ccnc(N)c3c2)cc1`, the growth inhibition in assay [1] and in assay [4] was 100% (active) each time. The inhibition in assay [2] was 20%; in assay [3] it was -1%. The result in assay [5], in assay [6], in assay [7] and in assay [8] was inactive.

In the case of `Cc1nc(-c2cccc(Nc3nccc(NCC(O)c4ccccc4C)n3)c2)cs1` (stereo not given), the growth inhibition in assay [1] was 14%; in assay [4] it was 92% (active). The inhibition in assay [2] was 38%; in assay [3] it was -2%. Besides, the outcome in assay [5], in assay [6], in assay [7] and in assay [8] was inactive.

For `CC(C)(CNC(=O)[C@@H]1CCCN(CCOc2ccc(F)c(F)c2)C1)c1nc(-c2ccc(Cl)c(O)c2)c(-c2ccncc2)[nH]1`, the growth inhibition in assay [1] is 77% (active); in assay [4], 101% (active). The inhibition in assay [2] is 72% (active); in assay [3] it was -1%. The outcome in assay [5], in assay [6], in assay [7] and in assay [8] was inactive.

`CS(=O)(=O)Nc1cccc(-c2cnc3[nH]cc(-c4ccc(C(=O)O)c(F)c4)c3c2)c1`: the growth inhibition was 76% (active) in assay [1] and 99% (active) in assay [4]. Also, the inhibition in assay [2] was 27%; in assay [3], 5%. Moreover, the outcome in assay [5], in assay [6], in assay [7] and in assay [8] was inactive.

Consider `N#CCCN1CCN(Cc2cccc(-c3ccc(-c4nc5ccccc5[nH]4)cc3)c2)CC1`, for which the figures for the growth inhibition in assay [1] and in assay [4] were 20% and 93% (active), respectively. The figures for the inhibition in assay [2] and in assay [3] were 18% and -9%, respectively. Besides, the outcome in assay [5], in assay [6], in assay [7] and in assay [8] was inactive.

For the compound `Cc1cccc2[nH]c(-c3ccc(-c4ccc(NC(=O)Nc5ccc(Cl)cc5)cc4)cc3)nc12`, the values for the growth inhibition in assay [1] and in assay [4] were 100% (active) and 101% (active), respectively. Also, the results for the inhibition in assay [2] and in assay [3] were 52% (active) and -5%, respectively. Besides, the result in assay [5], in assay [6], in assay [7] and in assay [8] was inactive.

Regarding `COc1ccc(C(=O)Nc2ccc(Cl)cc2C(=O)Nc2ccncc2)cc1`, the growth inhibition in assay [1] was 29%; in assay [4], 91% (active). For the same compound, the figures for the inhibition in assay [2] and in assay [3] were 7% and 1%, respectively. Besides, the result in assay [5], in assay [6], in assay [7] and in assay [8] was inactive.

With `CC(CNC(=O)[C@H]1CNCCN1C(=O)CCCc1ccccc1)c1ccccc1` (stereo not given in full), the results for the growth inhibition in assay [1] and in assay [4] were 1% and 94% (active), respectively. Moreover, the inhibition in assay [2] was 12%; in assay [3] it was 3%. The result in assay [5], in assay [6], in assay [7] and in assay [8] was inactive.

On to `O=C(NCCc1ccccc1)N(Cc1ccccc1-c1cccc(CNCc2ccc3c(c2)OCO3)c1)C1CCN(Cc2ccccc2)CC1`, for which the figures for the growth inhibition in assay [1] and in assay [4] were 77% (active) and 93% (active), respectively. The inhibition in assay [2] was 29%; in assay [3], 5%. The outcome in assay [5], in assay [6], in assay [7] and in assay [8] was inactive.

Regarding `O=C(Cc1cc(F)cc(F)c1)NC1CCN(c2ccnc3cc(Cl)ccc23)C1` (stereo not given), the growth inhibition in assay [1] was 101% (active); in assay [4], 82% (active). In addition, the values for the inhibition in assay [2] and in assay [3] were 13% and 0%, respectively. Also, the outcome in assay [5], in assay [6], in assay [7] and in assay [8] was inactive.

`CCCCCCn1c(Sc2ccc(C#N)c([N+](=O)[O-])c2)nnc1-c1ccccc1`: the growth inhibition in assay [1] was 41%; in assay [4] it was 97% (active). For the same compound, the inhibition in assay [2] is 23%; in assay [3], -1%. The result in assay [5], in assay [6], in assay [7] and in assay [8] was inactive.

`O=c1cc(NCCCNCc2ccc(Cl)c(Cl)c2)[nH]c2ccc(C(F)(F)F)cc12`: the growth inhibition in assay [1] was 68% (active); in assay [4], 103% (active). Also, the figures for the inhibition in assay [2] and in assay [3] were 10% and -5%, respectively. For the same compound, the result in assay [5], in assay [6], in assay [7] and in assay [8] was inactive.

Regarding `O=C(Nc1ccc(Cl)cc1)c1cccc(CN2CCCN(Cc3cccc(O)c3)CC2)c1`, the growth inhibition in assay [1] was 43%; in assay [4], 98% (active). Moreover, the values for the inhibition in assay [2] and in assay [3] were 14% and 3%, respectively. Besides, the outcome in assay [5], in assay [6], in assay [7] and in assay [8] was inactive.
